# PubChem BioAssay (NCI)
# About 83,000 compounds went through this panel and 20% of them were active in at least one assay; those are over-represented in the sample as a whole.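 How to read the values: 0–100, growth inhibition (40 = 60% inhibited); 0, no net growth; -100 to 0, cell death (-40 = 40% of starting cells died; -100 = all dead).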 Unmarked numbers belong to inactive results. The source made the active and inactive calls. Rule for the calls: active = growth percent below 10; inactive = the rest.
# Assays:
# Assay in all cases: NCI-60 one-dose screen, 48 h (100 = growth as untreated, 0 = no growth, -100 = all killed)
# Conditions in all cases: 10 µM unless noted
# [1] = system: K-562 leukemia
# [2] = system: MALME-3M melanoma
# [3] = system: MDA-MB-231 breast
# [4] = system: RXF 393 renal
# [5] = system: SF-268 CNS
# [6] = system: SF-295 CNS
# [7] = system: SF-539 CNS
# [8] = system: UACC-257 melanoma
# [9] = system: M14 melanoma
# [10] = system: HCT-15 colon
# [11] = system: HT29 colon
# [12] = system: SNB-75 CNS
# [13] = system: SNB-19 CNS
# [14] = system: U251 CNS
# [15] = system: PC-3 prostate
# [16] = system: SK-MEL-5 melanoma
# [17] = system: UACC-62 melanoma
# [18] = system: SK-MEL-28 melanoma
# [19] = system: SK-MEL-2 melanoma
# [20] = system: LOX IMVI melanoma
SMILES,growth [1],growth [2],growth [3],growth [4],growth [5],growth [6],growth [7],growth [8],growth [9],growth [10],growth [11],growth [12],growth [13],growth [14],growth [15],growth [16],growth [17],growth [18],growth [19],growth [20]
COc1ccc(N/N=C/c2c(-c3ccc(S(C)(=O)=O)cc3)nc3ccccn23)cc1,8.66% (active),75.1%,38.7%,79.3%,55.7%,6.91% (active),55.4%,70.6%,18.4%,19.3%,64.4%,62.6%,78.6%,69.4%,29.1%,59.5%,10.8%,51.5%,–,–
COc1cc(N=Cc2sc(Nc3nccs3)nc2O)cc(OC)c1OC,84.4%,79.2%,79.1%,99.5%,78.8%,69.9%,90.5%,92.6%,79.9%,71.4%,109%,73.6%,78.2%,84.7%,80.9%,87.6%,75.5%,84.2%,74%,–
COc1ccc(/C=N/NC(=O)c2[nH]c3ccc(Br)cc3c2-c2ccccc2)o1,12.1%,51.5%,-5.34% (active),50.9%,38.6%,16.6%,-17.4% (active),54.1%,-1.43% (active),10.7%,-26.9% (active),50.3%,30.8%,19.5%,22.6%,-29% (active),43.7%,63.3%,–,–
COc1ccc(/C=C2\SC(=Nc3cc(C)[nH]n3)NC2=O)cc1,101%,89.6%,95.4%,80.7%,95.8%,86.3%,95.8%,98.7%,98.1%,84.2%,107%,95.2%,90.8%,98.1%,81%,95.7%,90.6%,85%,121%,–
COc1cc(/C=C/C(=O)c2cc(OC)c(OC)c(OC)c2)ccc1OCc1ccc(F)cc1,11.7%,67.6%,46.8%,77.7%,58%,54.7%,9.22% (active),79.8%,71%,16%,4.34% (active),8.67% (active),49.8%,33.8%,35%,58.7%,43.9%,81.1%,–,–
Clc1ccc(-c2cn3cc(Cc4ccc(Cl)c(Cl)c4)sc3n2)cc1,34.7%,86.3%,72.7%,104%,86.2%,35.8%,83.8%,52.3%,20.2%,60.7%,90.5%,70.7%,88.9%,93.7%,81.6%,38.2%,18.2%,71%,113%,53.1%
Clc1ccc2c(NCCCn3ccnc3)c3oc4ccc(Cl)cc4c3nc2c1,66.2%,96.5%,58.8%,55.4%,91.1%,86.4%,84%,97.9%,105%,51.9%,80.9%,70.2%,82.8%,60.5%,73.8%,86.8%,94.6%,94%,113%,22.4%
Cc1cccc(/C=C/c2nn3c(-c4ccco4)nnc3s2)c1,93%,96.9%,98.2%,111%,105%,94.5%,94.9%,98.3%,101%,88.1%,104%,100%,94.1%,99.1%,103%,92%,94%,97.3%,112%,–
CCCCCCNC(=O)Oc1ccc(/C(=C(/C)c2ccccc2)c2ccc(OCCN3CCCCCC3)cc2)cc1,-9.12% (active),12.2%,41.7%,9.02% (active),62.2%,36.3%,11.1%,-2.81% (active),-39.7% (active),9.9% (active),-13.3% (active),56%,66.7%,22.1%,38.7%,20.1%,44.2%,44.4%,–,–
NC(=O)c1cc(-c2ccc3ncnc(N4CCc5cc(F)c(Cl)cc54)c3c2)cnc1N,35.2%,25.1%,34.5%,-17.5% (active),27.6%,25.3%,-23.4% (active),54.8%,38.3%,25.8%,21%,-25% (active),39.5%,40.8%,25%,52.1%,26%,28.8%,-51.5% (active),24%
C#Cc1nc(C2=C(C)C(OC(C)=O)/C(=N/OC(C)=O)C2)cs1 (stereo not drawn),15.4%,-46.5% (active),-69.9% (active),-19.5% (active),-42.6% (active),-89.8% (active),-90.9% (active),85.5%,69.2%,-11.2% (active),-14.1% (active),-89% (active),78.4%,-13.9% (active),-11.1% (active),89.7%,11.3%,101%,92.8%,–
COc1ccc(C(=O)/C=C/c2ccc(OCc3ccc(Cl)cc3)c(OC)c2)cc1OC,23.9%,82.3%,57.7%,96.2%,78.7%,68.3%,71.8%,83.5%,78.1%,34.2%,63.7%,74.8%,72.3%,58.1%,59.4%,55.2%,52.6%,83.3%,83.3%,–
COC1CCN(Cc2ccc3c(NNC(=O)c4cnccn4)nc4cc(F)ccc4n23)C1 (stereo not drawn),12%,48.6%,19.8%,37.9%,35.8%,21.4%,4.26% (active),-3.02% (active),3.22% (active),28.7%,19.3%,65.8%,36.1%,12.8%,40.9%,15.9%,20.7%,29.2%,74.7%,5.96% (active)
O=C(N/N=C/c1ccc(Br)s1)c1[nH]c2ccc(Br)cc2c1-c1ccccc1,7.72% (active),55.1%,4.67% (active),60%,37.2%,14.8%,0.701% (active),57.2%,2.05% (active),12.4%,5.61% (active),39.5%,31.3%,24.4%,28.8%,-27.3% (active),41.7%,63.1%,18.7%,–
Cc1nc(-c2cc3ccccc3oc2=O)ccc1C(=O)/C=C/c1ccc(Cl)c(Cl)c1,103%,96.9%,95.5%,119%,99.8%,95.7%,92.5%,120%,107%,107%,114%,95.2%,98.5%,99.4%,101%,105%,100%,106%,134%,–
Nc1nc(N)c2c(n1)NC(c1ccc(C(F)(F)F)cc1)CC(c1ccc(Nc3nc(NCCO)nc(Nc4ccc(Cl)cc4)n3)cc1)=N2 (stereo not drawn),1.08% (active),-79% (active),-59.4% (active),-78.8% (active),-29.4% (active),-79.5% (active),-86.2% (active),74.1%,-86.9% (active),-54.4% (active),-66.6% (active),35.4%,-79.1% (active),-22.3% (active),-31.5% (active),-92.8% (active),-41.5% (active),-94.6% (active),–,–
